CHT inh – human CHT choline transport inhibition. B-score at 10 µM. CHT-expressing cells, membrane potential dye, choline response; active compounds read low. hit rate 0.86% among 310,000. Q9GZV3;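 active means B-score over 3 SD under the library average, and starting fluorescence ratio not unusually high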;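 further: choline stimulus applied at its EC90 after an EC20 pre-addition; B-score computed on integrated fluorescence ratio after choline addition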
CHT PAM – allosterically activates the human high affinity choline transporter; AID 488977; CHT-expressing cells, membrane potential dye, choline EC20; active compounds read high; LV-AA mutant CHT in HEK293 cells; hit rate 0.49% among 310,000; Q9GZV3; B-score at 10 µM;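 active means initial fluorescence not abnormally high and integrated response B-score, plate-corrected, over 3 SD above library mean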
TMEM16A act – activators or potentiators of mouse TMEM16A chloride channel | HEK293 TMEM16A/YFP-H148Q/I152L, iodide quench fluorescence; active compounds read low | B-score at 10 µM | AID 623877 | hit rate 0.3% among 340,000;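 active means fluorescence-ratio B-score plate-corrected deviation score at least 3 library SD below zero, with starting fluorescence score within 5 deviations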;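 further: channel opened by trigger with iodide after compound preincubation; score built on the fluorescence ratio of max minus min over baseline; more negative score means more quench and so TMEM16A activation or potentiation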
ANO1 block – inhibitors of mouse TMEM16A calcium-activated chloride channel | Q8BHY3 | HEK293 TMEM16A/YFP iodide influx fluorescence, ionomycin | normalized B-score (activity score, 25-100; higher = stronger inhibition) at 10 µM | hit rate 1.2% among 310,000 | AID 588511;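 active means ratio plate-corrected score three or more library SD toward inhibition, starting fluorescence score within five deviations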;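 further: score derived from kinetic fluorescence span divided by baseline fluorescence per well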
CHT activ conf – human CHT activation, confirmatory screen; shares compounds with CHT PAM; CHT-expressing cells, membrane potential dye fluorescence (FDSS); % of choline EC20–EC90 response window; HEK293 expressing CHT LV-AA mutant; choline added at its EC20; activation, % at 10 µM; hit rate 91% among 2,500;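 active means primary screen active, with duplicate mean activation above negative control mean plus 3 SD, cut at about 11% in these data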
HEK293 MP dye – activity in parental HEK293 cells lacking CHT | shares compounds with CHT PAM | membrane potential dye fluorescence (FDSS); measured after EC20 choline addition | ratio readout change at 10 µM, hits read low | hit rate 62% among 2,500;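 active means duplicate-averaged ratio beyond 3 SD from buffer wells, up or down, though filed actives are nearly all decreases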
Starred values were filed as active, the others as inactive. Only some compounds are listed: those with a hit (about 2.4% of all), similar ones and a draw of the others.

COc1ccccc1N=C(C)C1=C(O)CC(c2ccccc2)CC1=O (configuration not stated) was read as CHT inh inactive, CHT PAM 9.67*, TMEM16A act inactive, ANO1 block inactive, CHT activ conf 56.3* and HEK293 MP dye inactive.
`CCOC(=O)c1cc(C(=O)Nc2sc3c(c2C#N)CCCC3)nn1C` gave CHT inh inactive, CHT PAM inactive, TMEM16A act inactive and ANO1 block inactive.
`COc1ccc2nc(C)cc(SCC(=O)N3CCCCC3)c2c1` gave CHT inh inactive, CHT PAM inactive, TMEM16A act inactive, ANO1 block inactive, CHT activ conf 31.8* and HEK293 MP dye -45.2*.
For COc1ccc(OC)c(Cc2nnc(CCC(=O)N3CCCCC3)o2)c1 the results were CHT inh inactive, CHT PAM inactive, TMEM16A act inactive and ANO1 block inactive.
`Cc1nc2ccc(NS(=O)(=O)c3ccc(C)c(C)c3)cc2s1` gave CHT inh inactive, CHT PAM inactive, TMEM16A act inactive and ANO1 block inactive.
`CCCOc1nc2c(c(=O)n(C)c(=O)n2C)n1C` gave CHT inh inactive, CHT PAM inactive, TMEM16A act inactive and ANO1 block inactive.
`COCCn1c(C)cc(C(=O)COC(=O)c2ccc3c(c2)NC(=O)CS3)c1C` gave CHT inh inactive, CHT PAM inactive, TMEM16A act inactive and ANO1 block inactive.
Screening CCCCCCCCCC[n+]1cccc2c3ccccc3ccc21 returned TMEM16A act inactive.
Cc1cc(NC(=O)c2ccc3c(c2)C(=O)N(C)C3=O)no1 was read as CHT inh inactive, CHT PAM inactive, TMEM16A act inactive, ANO1 block inactive, CHT activ conf 44.4* and HEK293 MP dye -41.9*.
Screening COc1cc(C(=O)N2CCCN(c3nc4cc(C)ccc4cc3C#N)CC2)cc(OC)c1OC returned CHT inh inactive, CHT PAM inactive and ANO1 block inactive.
`Cc1ccc(-c2cc(C(F)(F)F)n3ncc(C(=O)O)c3n2)cc1` gave TMEM16A act inactive.
Screening O=C(COc1ccc(Br)cc1CNC1CCCC1)Nc1ccccc1 returned CHT inh inactive, CHT PAM inactive, TMEM16A act inactive, ANO1 block inactive, CHT activ conf 7.1 and HEK293 MP dye inactive.
`Cn1cccc1C(=O)NNC(=O)COc1ccc(C#N)cc1` gave TMEM16A act inactive.
COc1ccc(-c2nc(C#N)c(NCCCN3CCOCC3)o2)cc1 was read as CHT inh inactive, CHT PAM inactive, TMEM16A act inactive, ANO1 block inactive, CHT activ conf 23.5* and HEK293 MP dye -21.4*.
Screening Cn1c(=O)c2ccccc2n(Cc2ccccc2Cl)c1=O returned CHT inh inactive, CHT PAM inactive, TMEM16A act inactive and ANO1 block inactive.
For COc1cccc2cc(C(=O)OC3CCN(C)CC3)c(=O)oc12 the results were CHT inh inactive, CHT PAM 6.74*, TMEM16A act inactive, ANO1 block inactive, CHT activ conf 42.5* and HEK293 MP dye -37.9*.
For CSc1cccc(NC(=O)CC(C)n2ccnc2)c1 (configuration not stated) the results were CHT inh inactive, CHT PAM inactive, TMEM16A act inactive and ANO1 block inactive.
COc1cc(C2=CN(Cc3ccccc3)CCC2=O)cc(OC)c1OC was read as TMEM16A act inactive.

Screening results (PubChem BioAssay)
